Screening data deposited in PubChem by National Center for Advancing Translational Sciences (NCATS).
Sampled rows, rich in hits. Any-hit rate of the full collection: about 3.1%.
p53null 32C tox: qHTS Screen for Compounds that Selectively Target Cancer Cells with p53 Mutations: Cytotoxicity of p53 Null Cells at the Permissive Temperature | H1299-neo p53 null cells, ATP luminescence, 24 h, 32C | Potency, µM (top dose mostly 46.1 µM), usual class: cytotoxic | 0.62% of 55,000 active | AID 903, 2007; further: nearly all actives have a fitted effect of over 55% in size
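H1299-neo, 600 cells/well; overnight 37C; cpd up to 46 uM, 24 h at 32C; ATPlite luminescence after 20 min RT; normalized to DMSO (0%) and tamoxifen 100 uM (100% kill); Hill-fit AC50.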
S16 F2sN tox: Cell viability qHTS assay in S16 Pmp22-F2sN cells; S16 Pmp22-F2sN Schwann cells viability, CellTiter-Glo, 24 h; Potency, µM (top dose mostly 57.5 µM), most hits filed as cytotoxic; 0.48% of 43,000 active; further: nearly all actives have a fitted effect of over 65% in size
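S16 Pmp22-F2sN Schwann cells (500-1,000/well) in phenol-red-free DMEM with 10% FBS received 23 nL compound by pin tool for 24 h at 37 °C. Viability was then read as CellTiter-Glo luminescence after 15 min at room temperature.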
OvCa metastasis: Primary qHTS assay for Inhibitors of ovarian cancer metastasis using an organotypic tumor microenvironment (TME) model; 0.1% of 46,000 active; SKOV3ip1-GFP adhesion/invasion on 3D omental model, fluorescence; Potency, µM (highest dose often 45.8 µM), hits mostly inhibitors; further: nearly all actives have a fitted effect of over 65% in size
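Adhesion/invasion was scored as fixed GFP-labeled SKOV3ip1 cell counts (488/509 nm), normalized to DMSO and tomatine controls. Cancer cells in serum-free medium, with four compound doses (0.36-46 umol/L), sat 2 hr at RT then 16 hr at 37 C on a 48 hr fibroblast/mesothelial/ECM culture.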
p53null 39C tox: qHTS Screen for Compounds that Selectively Target Cancer Cells with p53 Mutations: Cytotoxicity of p53 Null Cells at the Nonpermissive Temperature; H1299 p53-null (neo) cells, 39C, ATPlite viability, 24 h; Potency, µM (series often up to 46.1 µM), most hits filed as cytotoxic; 0.97% of 55,000 active; AID 904, 2007; further: nearly all actives have a fitted effect of over 50% in size
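Cells seeded at 600/well, 37C overnight. Compound added (up to 46 uM), plates shifted to 39C for 24 hr. ATPlite added, luminescence read after 20 min at room temperature.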
pS6 MEF inh: Acumen qHTS Assay for Inhibitors of the mTORC1 Signaling Pathway in MEF (Tsc2-/-, p53-/-) Cells: Sytravon. Tsc2-/- p53-/- MEF, phospho-rpS6 immunofluorescence/PI, 24 h. Potency, µM (top dose mostly 38.3 µM), usual class: inhibitors. 0.78% of 44,000 active. AID 493208, 2011; further: nearly all actives have a fitted effect of over 50% in size
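Immunofluorescence of rpS6 phosphorylation in Tsc2-/-, p53-/- MEFs after 24 h compound exposure, normalized to propidium iodide signal. Activity is expressed as % positive cells, thresholded with 7.5 nM rapamycin.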
PMP22 txn: Cell-based coincidence reporter assay to measure PMP22 gene transcription in S16 Pmp22-F2sN cells - Primary screen; S16 Pmp22-F2sN Schwann cells (luciferase reporters placed in the Pmp22 gene), FLuc/NLuc coincidence luminescence, 24 h; Potency, µM (highest dose often 57.5 µM), usual class: inhibitors; 2% of 43,000 active; AID 1508649, 2021; active means clear falling dose curves in both reporters; inconclusive means both reporters move, but less clearly or upward; inactive means either reporter flat; the % is the NLuc reporter signal
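S16(c9) Schwann cells with FLuc/NLuc coincidence reporter in the Pmp22 3' UTR; compounds pin-transferred, 24 h at 37C. Dual-luciferase read: FLuc first, then NLuc after Stop&Glo, each 10 min at room temperature.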
Of the large screens only hits and unclear results are named; the others gave an inactive call. Unless noted, the call rests on the fitted dose curve; in most records, active means well fitted curve in the direction sought with a large enough effect; inconclusive means small, poorly fitted or top-dose-only effect, or another doubt; inactive means no such curve, though single readings can be large; an effect the other way counts as inactive or inconclusive.

c1ccc(N2CCN(c3ncnc4[nH]ncc34)CC2)cc1	pS6 MEF inh 15µM
Cc1ccccc1CS(=O)(=O)c1ncc(Cl)c(C(=O)Nc2nnc(C(C)C)s2)n1	S16 F2sN tox inconclusive, OvCa metastasis inconclusive, p53null 39C tox inconclusive, pS6 MEF inh 9.3µM, PMP22 txn 7µM
COc1ccc(C)cc1NC(=O)Nc1cccc(-c2noc(C)n2)c1	pS6 MEF inh inconclusive, PMP22 txn inconclusive
CCN(c1ccccc1)S(=O)(=O)c1cc(C(=O)Nc2ccc(Br)cc2)ccc1F	pS6 MEF inh 15µM, PMP22 txn inconclusive
Cc1cc(S(=O)(=O)Nc2ccc3oc4c(c3c2)CCCC4)ccc1Cl	p53null 32C tox inconclusive, p53null 39C tox 18µM, PMP22 txn inconclusive
COc1cc(-c2nc3ccc(C)cn3c2Nc2ccc(Cl)cc2)ccc1O	p53null 39C tox 20µM, PMP22 txn inconclusive
CCOc1ccc(CNC(=O)c2ccc(NC(=O)N3CCCCc4ccccc43)cc2)cc1	S16 F2sN tox inconclusive
O=C(Nc1ccccc1-c1cn2c(CN3CCNCC3)csc2n1)c1cnc2ccccc2n1	none (no result: p53null 32C tox, S16 F2sN tox, p53null 39C tox, pS6 MEF inh, PMP22 txn)
Cc1ccc2nc(N(Cc3cccnc3)C(=O)CCS(=O)(=O)c3ccccc3)sc2c1	S16 F2sN tox 17.8µM, PMP22 txn inconclusive
O=C(Nc1ccc(Cl)cc1)N1CCC(c2ccccc2)C1 (configuration not stated)	p53null 32C tox 4µM, p53null 39C tox inconclusive
Cc1ccc(-n2ncc3c(N4CCN(c5ccccc5)CC4)ncnc32)cc1C	none
Cc1c(C(=O)Nc2ccc(C(=O)O)cc2)nnn1-c1ccccc1	p53null 32C tox 12.6µM, p53null 39C tox inconclusive
Cn1cc(C=CC(=O)c2cccc(F)c2)cc1C=CC(=O)NO	none (no result: p53null 32C tox, S16 F2sN tox, p53null 39C tox, pS6 MEF inh, PMP22 txn)
COC(=O)c1c(C)oc2ccc(N(C(=O)c3ccncc3)S(=O)(=O)c3cc(C)c(C)cc3C)cc12	S16 F2sN tox inconclusive, pS6 MEF inh inconclusive, PMP22 txn inconclusive
O=C(Nc1cccc(C(F)(F)F)c1)c1cnn(-c2cccc(F)c2)c1C1CCNCC1	pS6 MEF inh 18µM
COc1cc(Cl)c(C)cc1NC(=O)c1cnc(N2CCCCC2)c2ccccc12	p53null 32C tox inconclusive
Cc1cc(OCC(=O)Nc2cc(-c3nc4ccccc4[nH]3)ccc2C)ccc1Cl	p53null 32C tox inconclusive, p53null 39C tox inconclusive, pS6 MEF inh 15µM
COc1cc(-c2nc3ccc(Cl)cn3c2Nc2ccc3c(c2)OCO3)ccc1O	PMP22 txn inconclusive
CC1(C)C(N(O)C(=O)Nc2ccc(Cl)cc2)N(c2ccc(Cl)cc2)C(=O)N1CC(=O)NN=CC=Cc1ccc([N+](=O)[O-])o1 (configuration not stated)	none (no result: p53null 32C tox, S16 F2sN tox, p53null 39C tox, pS6 MEF inh, PMP22 txn)
COc1ccc(-c2ccc(CCC(=O)O)n2-c2ccccc2C(F)(F)F)cc1	PMP22 txn inconclusive
CCc1ccc(OCC(=O)Nc2ncn[nH]2)c(Br)c1	p53null 32C tox 2µM, p53null 39C tox 1.3µM
COc1cc(N2CCC(C(N)=O)CC2)ccc1Nc1nc(N)c(Cl)c(Nc2ccccc2S(=O)(=O)C(C)C)n1	none (no result: p53null 32C tox, S16 F2sN tox, p53null 39C tox, pS6 MEF inh, PMP22 txn)
CCOc1ccc(NC(=O)Cc2ccc(NC(=O)N3CCCCc4ccccc43)cc2)cc1	S16 F2sN tox 14.1µM
CCC[C@@H](NC(=O)[C@@H]1[C@H]2CCC[C@@H]2CN1C(=O)[C@@H](NC(=O)[C@@H](NC(=O)c1cnccn1)C1CCCCC1)C(C)(C)C)C(=O)C(=O)NC1CC1	none (no result: p53null 32C tox, S16 F2sN tox, p53null 39C tox, pS6 MEF inh, PMP22 txn)
NC[C@@H]1O[C@@H](O[C@H]2[C@@H](O)[C@H](O[C@@H]3[C@@H](O)[C@@H](N)C[C@H](N)[C@H]3O[C@H]3O[C@H](CN)[C@@H](O)[C@@H](O)[C@H]3N)O[C@H]2CO)[C@H](N)[C@@H](O)[C@@H]1O	none (no result: p53null 32C tox, S16 F2sN tox, p53null 39C tox, pS6 MEF inh, PMP22 txn)
COc1ccc(C2=C(Nc3ccc(C)cc3C)c3ccccc3C2=O)cc1	none (no result: S16 F2sN tox, PMP22 txn)
COc1ccc(F)cc1S(=O)(=O)NCCc1csc(-c2ccc(Cl)cc2)n1	p53null 39C tox 20µM, PMP22 txn inconclusive
COc1ccc(OC)c(C2c3c(-c4ccc(Br)cc4)n[nH]c3C(=O)N2c2ccc(Cl)cc2)c1 (configuration not stated)	S16 F2sN tox inconclusive, OvCa metastasis inconclusive, PMP22 txn inconclusive
CCn1ccc2c(OCC(=O)Nc3ccccc3C)cccc2c1=O	PMP22 txn inconclusive
CN(C)c1ccc(Nc2nc(N)n(C(=O)c3c(F)cccc3F)n2)cc1	none (no result: p53null 32C tox, S16 F2sN tox, p53null 39C tox, pS6 MEF inh, PMP22 txn)
COc1cc(Cl)c(C)cc1NC(=O)C1CCN(c2nc3ccccc3n3cccc23)CC1	p53null 32C tox inconclusive, p53null 39C tox 32µM, pS6 MEF inh 15µM, PMP22 txn inconclusive
Cc1ccc(NC2=C/C(=N\S(=O)(=O)c3cccs3)c3ccccc3C2=O)c(C)c1	p53null 32C tox 3.55µM, p53null 39C tox 3.55µM (no result: S16 F2sN tox, OvCa metastasis, pS6 MEF inh, PMP22 txn)
CC(C)(C)OC(=O)CN(Cc1ccc(Cl)cc1)Cc1ccc([N+](=O)[O-])s1	none (no result: p53null 32C tox, S16 F2sN tox, p53null 39C tox, pS6 MEF inh, PMP22 txn)
Cc1ccc(CNC(=O)c2ccc(Cn3c(=O)c4ccccc4n(CC(=O)Nc4ccc(C)cc4)c3=O)cc2)cc1	S16 F2sN tox inconclusive, PMP22 txn inconclusive
